# Reference: PubChem BioAssay AID504832 (National Center for Advancing Translational Sciences (NCATS), 2011)
# In all, about 310,000 compounds went through this assay and about 18,000 (5.8%) were called active. Another 22% or so got no clear call; they are omitted. The sample holds actives, similar compounds and a random draw of the others, so the mix is not that of the screen. A number with no mark means an inactive call. Calls come from the whole dose curve; as a rule, active = well fitted inhibition curve with a large enough effect; inconclusive = small, poorly fitted or top-dose-only effect, or another doubt; inactive = no such curve, though single readings can be large or run the other way.
# Assay: Primary qHTS for delayed death inhibitors of the malarial parasite plastid, 48 hour incubation
# Settings: P. falciparum luciferase growth in erythrocytes; series mostly up to 28.7 µM; activity change, negative = inhibition: at the top concentration
# Excerpt: The goal of this screen is to discover new antimalarial compounds that act by inhibiting the development of the apicoplast in the malarial parasite Plasmodium falciparum. The biochemical processes that make this organelle essential for erythrocytic stage parasites are not well understood. However, antibiotics such as azithromycin and tetracycline, which target the apicoplast translational machinery, have a potent antimalarial effect.
# We have developed a cell-based assay that measures parasite growth based on the expression of an integrated copy of a firefly luciferase reporter. To detect small molecules that cause this "delayed death" phenotype, erythrocytes infected with the luciferase-expressing parasites were incubated with compounds for either one or two generations, corresponding to 48 and 96 hours, respectively. Compounds that inhibit parasite growth in the second generation, but not the first, should be enriched in antimalarials that target the apicoplast. Growth inhibition is detected by a decrease in luciferase activity.
# Assay Provider: David Fidock and Eric Ekland, Columbia University
# Keywords: NIH Roadmap, MLPCN, MLI, MLSMR, qHTS, NCGC, qHTS, malaria, luciferase, viability
# Four microliters of culture medium (RPMI 1640 with 0.5% w/v Albumax (GIBCO), 24 mM sodium bicarbonate and 10 ug/mL gentamycin) were dispensed by a Multi-drop Combi into white solid 1536-well plates (Grenier) and 23 nL compound was added by a pin tool. Four microliters of infected erythrocytes (2% hematocrit, 0.1% parasitemia final concentration) in culture medium were dispensed and the plates incubated for 48 hours at 37 C in 5% CO2. Two microliters of luciferase detection reagent was added and luminescence was detected by a ViewLux (PerkinElmer) reader.
# % is set by controls: 0 for no effect and ±100 for the full control effect; potency is the fitted concentration of half-maximal effect.
Compound,"activity change, negative = inhibition",Potency
COC(=O)c1sc(N2CCN(Cc3ccccc3)CC2)nc1N,-6.08% [at 0.00184 µM],–
Cc1c(C(=O)NNC(=O)c2ccncc2)oc2ccccc12,2.2%,–
CCN(Cc1ccccc1)S(=O)(=O)c1cc2c3c(c1)CCN3C(=O)CC2,-3.66%,–
Cc1ccc(-c2nnn(CC(=O)N(CCO)C(C(=O)NC(C)(C)C)c3ccncc3)n2)cc1 (configuration not stated),22.3%,–
O=[N+]([O-])c1cc([N+](=O)[O-])c2cccnc2c1O,-13.4%,–
Cc1ccc(C)c(NC(=O)C2CCCN2C(=O)OC(C)(C)C)c1 (configuration not stated),22.4%,–
CCOc1cc(/C=N/Nc2cc(C)nc3ccc(C)cc23)ccc1O,30.6%,–
CC(=O)Nc1ccc(SC[C@H](Cc2ccccc2)N2CC[C@@H](C)CCC2=O)cc1,–,6.57 µM (active)
Cc1ccc(NC(=O)COC(=O)CN2CCCCCC2=O)c(C)c1,19.1%,–
C[C@H](NC(=O)C1CC(=O)N(c2ccc3c(c2)OCO3)C1)C(=O)NCc1ccco1 (some centres not stated),-14.8%,–
CCOc1ccc(C(=O)Nc2cc(Cl)ccc2-n2cncn2)cc1OC,15.5%,–
COc1ccc(NC(=O)CSc2nc(C)cs2)cc1,29.2%,–
COc1nc(N=C(N)N)nc2c(C)cccc12,–,1.65 µM (active)
O=C(O)c1ccc(Cn2c(=S)[nH]c3cc(Cl)ccc3c2=O)cc1,12.3%,–
Cc1nn(C)c(C)c1NS(=O)(=O)c1ccc(OC(F)(F)F)cc1,9.37%,–
CCS(=O)(=O)Nc1ccc(C(=O)NCCSc2ccccc2)cc1,0%,–
Cc1ccc(C)c2[nH]c(=O)c(CN(Cc3cccnc3)C(=S)NCc3ccco3)cc12,–,9.28 µM (active)
O=C(Oc1ccc(F)cc1)N1CCOCC1,1.01%,–
Cc1cc(N/N=C\c2ccc(Br)cc2)nc(-n2nc(C)cc2C)n1,–,1.04 µM (active)
O=C(NC1CCCC1)C1CC(=O)N(c2ccc(F)cc2)C1 (configuration not stated),46.9%,–
S=C(Nc1cccc(Br)c1)N1CCn2cccc2C1c1cccnc1 (configuration not stated),–,11.7 µM (active)
CCCc1nc(SCC(=O)N2CCCC2)c2c(=O)n(C)c(=O)n(C)c2n1,12.7%,–
COc1cccc(CNCc2ccc3c(c2)OCO3)c1,-0.266%,–
COc1cc(/C=N/NC(=O)Cc2ccccc2)cc(OC)c1OC,6.42%,–
CN1CCN(c2nc(Nc3ccc(O)cc3)nc3ccccc23)CC1,–,2.94 µM (active)
Cc1cc(C(F)(F)F)nc(SCC(=O)Nc2nccs2)n1,11.1%,–

Compound,"activity change, negative = inhibition",Potency
CC(C)(C)OC(=O)NC(Cc1ccccc1)C(=O)NC(CSC1CCCCO1)C(=O)NN (configuration not stated),29.4%,–
CN(C)CCOc1ccc(Cl)cc1C(C)(C)C,-12.2%,–
CCC(Cc1ccccc1)NS(=O)(=O)c1ccc2c(c1)NC(=O)CS2 (configuration not stated),3.04%,–
Cn1c(N)cc(-c2ccc(F)cc2)c(C#N)c1=O,-9.99%,–
COCCCn1c2nc3ccccc3nc2c2c(=O)n(Cc3ccc(Cl)cc3)c(C)nc21,-3.86%,–
COc1ccc(N2C(=O)C(O)C2c2ccc(C)cc2)cc1 (configuration not stated),5.17%,–
COc1ccc(CCNC(=O)Cc2ccc(C)cc2)cc1OC,-4.17%,–
Cc1nn(C)cc1S(=O)(=O)N1CCN(c2ccc(F)cc2)CC1,22.3%,–
O=C(CCCO)N/N=C/c1cc(Br)ccc1O,-7.77%,–
Oc1ccc(/C=N/Nc2ccc(C(F)(F)F)cn2)cc1O,25.2%,–
CCOc1cc(C(C(=O)NCC2CCCO2)N(C(=O)Cn2nnc3ccccc32)c2cccc(OC)c2)ccc1O (configuration not stated),-23.6%,–
COc1cccc(NS(=O)(=O)c2ccc(-c3coc(C)n3)cc2)c1,43%,–
CCOc1ccc(OCC)c(NC(=O)CN(C)S(=O)(=O)c2cccc3nsnc23)c1,–,1.17 µM (active)
O=C(O)CCCn1c(=O)c2cccn2c2ccc(F)cc21,25.8%,–
C=CCNc1nc(N)c([N+](=O)[O-])c(NC2CCCCC2)n1,–,14.7 µM (active)
O=C(Nc1cccc(NC(=O)c2cccc(F)c2)c1)c1ccccc1,0% [at 0.00184 µM],–
O=C(Nc1ccc(S(=O)(=O)Nc2ncccn2)cc1)C12CC3CC(CC(C3)C1)C2,5.34%,–
Cc1ccc(C)c(-c2nnc(NC(=O)CS(=O)(=O)c3ccccc3)o2)c1,–,13.1 µM (active)
CN(C)S(=O)(=O)c1ccc(N2CCCC2)c(C(=O)Nc2cccc(F)c2)c1,-17%,–
CC(C)(C)c1ccccc1NC(=O)CN1C(=O)NC2(CCCC2)C1=O,-0.115%,–
COCCNC(=O)CSc1nc2sccc2c(=O)n1-c1ccccc1,-7.07%,–
COc1ccc(CNC(=O)[C@H](Cc2c[nH]c3ccccc23)NC(C)=O)cc1OC,6%,–
COC(=O)c1ccc([C@@H](O)[C@H](C)C(=O)CC(=O)OC(C)(C)C)cc1,-15%,–
O=C(COC(=O)c1cc(S(=O)(=O)N2CCOCC2)ccc1Cl)NCCc1ccccc1,15.4%,–
COc1ccccc1C(=O)Nc1ccc(OCC(=O)N2CCCCC2)cc1,33.9%,–
CC(C)Nc1ccc(-n2nc3ccccc3[n+]2[O-])cc1,115%,–
